Screening data as filed in PubChem.
Sampled rows, rich in hits. Any-hit rate of the full collection: about 6.9%.
Giardia kill – Small Molecules that selectively kill Giardia lamblia: qHTS; Giardia lamblia trophozoite viability; activity change, % at 7.66 µM, hits read low; 340,000 tested, 0.15% active; in the data active = activity change below about -80%; inconclusive = between about -30% and that limit;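 also: parasites exposed to compound for two days anaerobically before the ATP read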
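Giardia trophozoites, 100 cells per well, were exposed to compounds for 48 hrs at 37 deg C under anaerobic conditions; viability was then read as ATP content by bioluminescence after 15-30 min at room temperature.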
SW480 rereplic – A quantitative high throughput screen for small molecules that induce DNA re-replication in SW480 colon adenocarcinoma cells. SW480 DNA re-replication, Hoechst DNA content imaging, 48 h. Potency, µM (titrated, usually from 46.1 µM), actives largely listed as activators. 340,000 tested, 1.8% active. AID 624297, 2012; also: nearly all actives have a fitted effect of over 55% in size
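250 cells/well; 23 nL cpd via pin tool; 48 hr, 37 C, 5% CO2; Hoechst 40 min; imager read of total nuclear intensity, ex 405/em 500-530 nm.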
KB-3-1 tox – qHTS assay for MDR1-selective chemotherapeutics: Primary screen using the parental adenocarcinoma cell KB-3-1. KB-3-1 viability, CellTiter-Glo ATP luminescence, 72 h. Potency, µM (top dose mostly 46.1 µM), most hits filed as cytotoxic. 400,000 tested, 1.4% active; also: nearly all actives have a fitted effect of over 60% in size
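Cells are dispensed, compounds pinned in, plates held at 37 °C for 72 h, then CellTiter-Glo is added and luminescence read after 10 minutes. Cell line: parental KB-3-1 in phenol-red-free DMEM, 10% FBS.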
S-ASM inh – Inhibitors of Secretory Acid Sphingomyelinase (S-ASM): qHTS; Sphingomyelin phosphodiesterase (Homo sapiens), P17405; placental ASM, HMU-PC fluorogenic substrate, 60 min; Potency, µM (highest dose often 57.5 µM), hits mostly inhibitors; 340,000 tested, 0.006% active
Target sequence (P17405 47-631 limits assumed): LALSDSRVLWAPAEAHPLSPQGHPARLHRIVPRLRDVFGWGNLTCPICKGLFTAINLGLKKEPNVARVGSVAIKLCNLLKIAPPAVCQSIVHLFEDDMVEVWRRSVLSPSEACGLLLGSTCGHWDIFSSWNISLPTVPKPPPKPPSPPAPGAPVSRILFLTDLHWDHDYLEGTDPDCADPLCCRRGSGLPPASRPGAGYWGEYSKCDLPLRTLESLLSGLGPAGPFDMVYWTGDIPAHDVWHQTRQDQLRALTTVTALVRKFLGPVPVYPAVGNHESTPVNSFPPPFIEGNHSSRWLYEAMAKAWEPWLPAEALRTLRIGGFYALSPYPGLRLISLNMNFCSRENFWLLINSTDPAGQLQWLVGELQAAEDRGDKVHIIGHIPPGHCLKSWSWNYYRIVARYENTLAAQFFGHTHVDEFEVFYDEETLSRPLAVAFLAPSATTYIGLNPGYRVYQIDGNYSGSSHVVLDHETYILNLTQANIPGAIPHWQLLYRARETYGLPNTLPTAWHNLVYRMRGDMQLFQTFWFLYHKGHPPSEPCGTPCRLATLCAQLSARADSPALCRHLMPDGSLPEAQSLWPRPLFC
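Steps: dispense placental human ASM, pin compound, wait 10 min at room temperature, add HMU-PC0 substrate at 9 uM final, incubate 60 min at 37 °C, add stop solution raising pH to 10, read fluorescence.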
MCF10A rerep – A quantitative high throughput screen for small molecules that induce DNA re-replication in MCF 10a normal breast cells. 350,000 tested, 2.9% active. AID 624296, 2012. Potency, µM (doses to about 46.1 µM), hits mostly activators. MCF 10A DNA re-replication, Hoechst nuclear intensity, 48 h; also: nearly all actives have a fitted effect of over 50% in size
KB-V1 MDR tox – qHTS assay for MDR1-selective chemotherapeutics: Primary screen using the drug-selected MDR subline cells KB-V1; KB-V1 MDR cells viability, CellTiter-Glo, 72 h; AID 1347076, 2019; Potency, µM (top dose mostly 46.1 µM), actives largely listed as cytotoxic; 400,000 tested, 3.4% active; also: nearly all actives have a fitted effect of over 60% in size
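Drug-selected KB-V1 cells, grown in DMEM lacking phenol red with 10% FBS, receive compound titrations; after three days at 37 degrees C, surviving cell ATP is quantified by CellTiter-Glo luminescence and responses normalized and curve-fitted.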
Of the large screens only hits and unclear results are named; the others gave an inactive call; ! = not confirmed by another sample. Unless noted, calls follow the shape of the dose curve; as a rule, active = well fitted curve in the direction sought with a large enough effect; inconclusive = small, poorly fitted or top-dose-only effect, or another doubt; inactive = no such curve, though single readings can be large; an effect the other way counts as inactive or inconclusive.

COc1cc(C2NC(=O)NC(C)=C2C(=O)OCc2ccc(C)cc2)cc(OC)c1OC (centres undefined)	SW480 rereplic inconclusive
O=C(COc1ccc(Cl)cc1Cl)NNC(=S)Nc1ccc(F)cc1	KB-V1 MDR tox 21µM
CCCCN(CCCNC(=O)c1cc(Nc2ccc(OC)c(OC)c2)nc2ccccc12)c1ccccc1	none (no result: Giardia kill, SW480 rereplic, S-ASM inh, MCF10A rerep)
CCN(CC(=O)Nc1ccc(NC(C)=O)cc1)C(=O)/C=C/c1cn(Cc2ccccc2)nc1-c1cccnc1	none
O=C(Nc1nc(-c2ccc(S(=O)(=O)N3CCOCC3)cc2)cs1)c1ccccc1	KB-V1 MDR tox inconclusive
COc1ccc(-c2cc(=O)oc3cc4occ(C)c4cc23)cc1	SW480 rereplic inconclusive, MCF10A rerep inconclusive, KB-V1 MDR tox inconclusive
Cn1c(=O)c2c(nc(N3CCOCC3)n2Cc2ccccc2Cl)n(C)c1=O	none (no result: Giardia kill, SW480 rereplic, S-ASM inh, MCF10A rerep)
COc1cc(NC(=O)c2cc(-c3cccs3)on2)cc(OC)c1OC	SW480 rereplic inconclusive, KB-3-1 tox inconclusive, MCF10A rerep inconclusive, KB-V1 MDR tox 6.5µM
COc1ccc2sc(-c3ccccc3OC)c(-c3ccc(O)cc3)c2c1	MCF10A rerep 16µM
O=C1CCCC2=C1C(c1cccc(O)c1)C1=C(N2)c2ccccc2C1=O (centres undefined)	none
Cc1[nH]c2ccccc2c1/C=N/Nc1ccc([N+](=O)[O-])cc1S(=O)(=O)Nc1ccc(Cl)cc1	KB-3-1 tox inconclusive, KB-V1 MDR tox inconclusive
O=C(Nc1ccc2oc(-c3ccccc3F)nc2c1)c1ccc2c(c1)OCCO2	S-ASM inh inconclusive, MCF10A rerep inconclusive, KB-V1 MDR tox 18µM
COc1ccc(OC)c(NC(=O)CSc2nnc3ccc4ccccc4n23)c1	none (no result: Giardia kill, SW480 rereplic, S-ASM inh, MCF10A rerep)
Cc1coc2c1c(C)cc1oc(=O)c(CC(=O)NCCCN3CCCC3=O)c(C)c12	none
COc1cc2c(cc1OC)C(C)N(C(=S)NC(=O)c1ccccc1)CC2 (centres undefined)	none
CC(C)c1ccc(N(CC(=O)NCc2ccco2)C(=O)CCC(=O)Nc2ccccn2)cc1	KB-V1 MDR tox inconclusive
CCOC(=O)[C@H]1[C@H]2COc3ccc(C)cc3[C@@H]2N2C(=O)c3cc(F)c(F)cc3NC(=O)[C@@]12C	KB-3-1 tox inconclusive
CC1CCCCN1S(=O)(=O)c1ccc(NC(=O)c2cccs2)cc1 (centres undefined)	MCF10A rerep 21µM, KB-V1 MDR tox inconclusive
COCCn1c(SCC(=O)Nc2ccc(S(=O)(=O)N3CCOCC3)cc2)nc2ccccc21	KB-V1 MDR tox 5.2µM
O=C(CSc1nc2c(c(=O)[nH]1)CCCC2)Nc1cccc(O)c1	none (no result: Giardia kill, SW480 rereplic, S-ASM inh, MCF10A rerep)
Cc1ccc(Cl)cc1N1CCN(CCCNC(=O)c2ccc3nc(N4CCCCC4)sc3c2)CC1	KB-3-1 tox inconclusive, KB-V1 MDR tox 16µM (no result: Giardia kill, SW480 rereplic, S-ASM inh, MCF10A rerep)
CC1(c2ccccn2)Nc2ccccc2-c2nc3ccccc3n21 (centres undefined)	KB-V1 MDR tox 16µM
COc1ccc(C(=O)C(CN2CCOCC2)c2ccccc2)cc1 (centres undefined)	KB-3-1 tox inconclusive, MCF10A rerep inconclusive, KB-V1 MDR tox inconclusive
Cc1cc(C)c2ccc3c(C)c(C)nc3c2[nH]1	SW480 rereplic inconclusive, KB-3-1 tox inconclusive, MCF10A rerep 21µM, KB-V1 MDR tox 16µM
COc1ccc(-c2ccccc2)cc1NC(=O)[C@@H]1O[C@H](CO)[C@@H](O)[C@H]1O	none (no result: Giardia kill, SW480 rereplic, S-ASM inh, MCF10A rerep)
Cc1ccc(-c2c[n+]3c(n2-c2ccccc2)CCC3)cc1	SW480 rereplic inconclusive, KB-3-1 tox 1.3µM, MCF10A rerep 8.2µM
Cc1ccccc1/C=C/C(=O)c1ccc([N+](=O)[O-])o1	SW480 rereplic inconclusive, KB-3-1 tox inconclusive, MCF10A rerep inconclusive, KB-V1 MDR tox inconclusive
CCOc1ccc2cc(C#N)c(SCC(=O)OCc3ccccc3)nc2c1	none (no result: SW480 rereplic, S-ASM inh, MCF10A rerep)
O=C(N[C@@H](Cc1ccccc1)C(=O)NC1CCCCCC1)c1ccco1	KB-3-1 tox inconclusive, KB-V1 MDR tox 5.2µM
CCN(CC)CCOc1ccc(Cc2ccccc2)cc1	MCF10A rerep 24µM (no result: Giardia kill, KB-3-1 tox, S-ASM inh, KB-V1 MDR tox)
COc1cccc2c1O/C(=N\O)C(C(=O)Nc1ccc(C)cc1)C2 (centres undefined)	SW480 rereplic inconclusive, KB-3-1 tox 4.1µM, MCF10A rerep 18µM
CCc1cccc(C)c1NC(=S)NCCc1c(C)[nH]c2ccc(C)cc12	SW480 rereplic inconclusive, KB-3-1 tox inconclusive, MCF10A rerep 10µM, KB-V1 MDR tox inconclusive
CCCCCCn1c(SCC#N)nc2ccccc2c1=O	none (no result: SW480 rereplic, S-ASM inh, MCF10A rerep)
O=C(NCC1CCCO1)c1ccccc1OCc1ccc(Cl)cc1 (centres undefined)	KB-V1 MDR tox 3.7µM
O=c1oc2ccccc2cc1-c1nc2c(s1)CCCC2	SW480 rereplic 1.16µM, KB-3-1 tox inconclusive, MCF10A rerep 1.16µM, KB-V1 MDR tox inconclusive
N#Cc1ccccc1OC1=NS(=O)(=O)c2ccccc21	none (no result: Giardia kill, SW480 rereplic, S-ASM inh, MCF10A rerep)
COc1ccc(-n2ccnc(NCc3ccc(C)cc3)c2=O)cc1OC	none (no result: Giardia kill, SW480 rereplic, S-ASM inh, MCF10A rerep)
Cc1ccc(Oc2c(C(F)(F)F)oc3cc(OCC(=O)NC4CCCCC4)ccc3c2=O)cc1	none (no result: Giardia kill, SW480 rereplic, S-ASM inh, MCF10A rerep)
O=c1c2sccc2n(Cc2ccc(F)cc2)c(=O)n1-c1ccc(F)cc1	KB-V1 MDR tox inconclusive
COc1ccc2ccccc2c1C1NC(=O)c2ccccc2N1 (centres undefined)	SW480 rereplic 8.2µM, KB-3-1 tox 2.3µM, MCF10A rerep 5.2µM, KB-V1 MDR tox 5.8µM
Cc1ccc(S(=O)(=O)CCSC(=N)N)cc1	SW480 rereplic 6.51µM, MCF10A rerep 18.4µM
O=C1C2C3c4ccccc4C(Br)(c4ccccc43)C2C(=O)N1c1ccccc1O (centres undefined)	SW480 rereplic 18µM
Cc1ccc(NC(=O)COc2ccccc2)cc1S(=O)(=O)N1CCCCC1	KB-V1 MDR tox inconclusive (no result: Giardia kill, SW480 rereplic, S-ASM inh, MCF10A rerep)
Cc1ccc(/C=N\Nc2cn[nH]c(=O)c2Cl)cc1	KB-3-1 tox 7.1µM, KB-V1 MDR tox inconclusive
CCCCC(=O)NC(c1ccccc1)c1ccc2cccnc2c1O (centres undefined)	SW480 rereplic 0.517µM, KB-3-1 tox inconclusive, MCF10A rerep inconclusive, KB-V1 MDR tox 13µM
CN1CCC(NCCC(c2ccc(F)cc2)c2ccc(Cl)cc2)CC1 (centres undefined)	SW480 rereplic inconclusive, KB-3-1 tox 16.4µM, MCF10A rerep inconclusive, KB-V1 MDR tox inconclusive
Cc1cc(C)c2c(c1)-c1c(ssc1=S)C(C)(C)N2C(=O)CSc1nncn1C	KB-3-1 tox 21µM, MCF10A rerep inconclusive, KB-V1 MDR tox 23µM
Cc1cccc(/C=C/C(=O)c2ccc([N+](=O)[O-])o2)c1	Giardia kill inconclusive, SW480 rereplic inconclusive, KB-3-1 tox inconclusive, MCF10A rerep 11.6µM
CCCCNc1c(-c2ccc(OC)c(SC3CCCCC3)c2)nc2cnccn12	SW480 rereplic inconclusive, MCF10A rerep 16µM
CCOc1ccc(NC(=O)CN(C)C(=O)CC2CCCC2)cc1OCC	SW480 rereplic inconclusive, KB-3-1 tox inconclusive
